# Compound activity as filed in PubChem BioAssay.
# uPA surface inh: qHTS for Inhibitors of Cell Surface uPA Generation. cell surface uPA generation assay, qHTS. Potency, µM (doses to about 38.3 µM), for inactives: top-dose activity change, negative = inhibition, hits mostly inhibitors. 330,000 compounds, 0.31% hits; active means well fitted inhibition curve with a large enough effect; inconclusive means small, poorly fitted or top-dose-only effect; inactive means no such curve, though single readings can be large or run the other way; tested in mouse RAW 264.7 cells; further: potency means the concentration at half of the fitted maximal effect; on the % scale 0 is the no-effect control and ±100 the full control effect; nearly all actives have a fitted effect of over 55% in size
# p53 reactivator: qHTS assay for re-activators of p53 using a Luc reporter; H1299 p53-A138V BP100-luciferase reporter, luminescence, 24 h; Potency, µM (doses to about 92.2 µM), for the others: top-dose activity change, positive = activation, hits mostly activators; 320,000 compounds, 0.063% hits; further: potency means the concentration at half of the fitted maximal effect; % of control where 0% means no effect; nearly all actives have a fitted effect of over 45% in size
#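 p53-null H1299 cells stably carrying temperature-sensitive p53-A138V and a BP100-luciferase reporter were pinned with compounds (4-point, 1:5 series) and held 24 hrs at 37 deg C. Luminescence was read 10 min after detection reagent.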
# BRCA1 expr act: qHTS Assay to Identify Small Molecule Activators of BRCA1 Expression; Potency, µM (titrated, usually from 46.1 µM), for inactives: at the top dose activation, usual class: activators; 380,000 compounds, 1.1% hits; AID 624202, 2012; MCF7-BRCA1-FFLuc reporter, luminescence, 48 h; response scale: scaled: vehicle 0%, 10 µM genistein 100%; further: potency means the concentration at half of the fitted maximal effect; nearly all actives have a fitted effect of over 80% in size
#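 Cells: MCF7-BRCA1-FFLuc, 2000/well. Exposure: 48 h, 37 °C, 5% CO2. Read: luminescence, 15 min post-substrate. Controls: genistein 10 microM (maximal activation), DMSO (neutral).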
# IL2 activator: qHTS of IL-2 Activators | 360,000 compounds, 0.065% hits | IL-2 activation reporter assay, cell-based qHTS; stimulated with anti-CD3/CD4/CD28 beads; in transgenic mouse T cells | activation, % (series mostly up to about 46 µM); in the data active means activation above about 50%; inconclusive means mostly about 30% to 49%; further: 0% is about no effect
#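 Unstimulated transgenic mouse T cells; 60-min compound exposure; bead-based TCR/CD4/CD28 stimulation; 18 h culture, 37 degrees C; dual fluorescence (EGFP, DsRed) plate cytometry.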
# TCR activator: Activators of T cell receptors: qHTS campaign; Potency, µM (titrated, usually from 9.22 µM), without a hit: top-dose activation of IL-2 secretion, most hits filed as activators; 330,000 tested, under 10 active; primary human leukocytes, anti-CD3, IL-2 HTRF, 48 h; further: % of control where 0% means no effect
#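 Using a-CD3 beads without co-stimulation, primary human leukocytes were exposed to compounds for 48 hr. An HTRF IL-2 kit measured the cytokine, with europium-to-d2 energy transfer producing emission at 665nm upon 320nm excitation.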
# * hit, by the source's call; ? = inconclusive; . = no result shown; ! = repeats disagree; [ ] = another dose, or the depositor's remark. Only some compounds are listed: those with a hit (about 1.4% of all), similar ones and a draw of the others. Unless noted, the call rests on the fitted dose curve; in most records, active means well fitted curve in the direction sought with a large enough effect; inconclusive means small, poorly fitted or top-dose-only effect, or another doubt; inactive means no such curve, though single readings can be large; an effect the other way counts as inactive or inconclusive.
SMILES,uPA surface inh,p53 reactivator,BRCA1 expr act,IL2 activator,TCR activator
COc1ccc(CCNC(=O)CCCn2c(=O)c3ccccc3n(Cc3cccc(Cl)c3)c2=O)cc1OC,.,.,-48%,.,.
CCN(CCCN(C)C)c1ccc(/C=C/c2ccnc3ccccc23)cc1,.,.,-14%,.,.
Cc1snc(SCC(=O)c2ccc(Cl)cc2)c1C#N,.,?,95%,0,4%
CCCCN1C(=O)/C(=C/C=C2/CC(C)(C)CN2C)SC1=S,2%,?,10µM*,21,8%[46.1 µM]
Cc1cc(C(=O)N/N=C/c2cc([N+](=O)[O-])ccc2O)c2ccccc2n1,-8%,?,-83%,1,-5%[46.1 µM]
CC(OC(=O)c1ccccc1OCC(=O)Nc1ccc(Br)cc1)C(=O)NC1CCCC1 (centres undefined),.,.,15%,.,.
O=C(Cn1cnc2ccccc21)c1ccccc1,2%,7%,54%,-3,6%
CCOc1cccc(C2C=C(c3ccc4c(c3)OCO4)NC(c3cccc(Br)c3)N2)c1O (centres undefined),.,.,-17%,.,.
Cc1ccc(-n2nnc(-c3cccnc3Cl)n2)cc1,?,10%,3.5µM*,0,-1%
COC(=O)c1oc2ccc(OC)cc2c1N,.,?,?,3,-5%[46.1 µM]
Clc1ccc(-c2cccs2)nn1,1%,4%,1%,-1,0%
O=C(Nc1nc2cc(Cl)ccc2s1)C1CCCN(S(=O)(=O)c2cccc3cccnc23)C1 (centres undefined),13µM*,2%,-21%,-4,-1%
Oc1cc(O)cc(/C=C/c2ccc(O)c(O)c2)c1,7.9µM*,?,?,0,1%
COc1ccc([C@@H]2CC(=O)c3c(O)cc(O)cc3O2)cc1O,25%,12%,46%,0,12%
O=c1oc2ccccc2n1CSc1nc2ccccc2s1,-2%,?,13µM*,-3,-3%
Cc1cccc2c1-c1sc(C(=O)NCCCN3CCN(c4cccc(Cl)c4)CC3)cc1CO2,.,.,-70%,.,.
Oc1[nH]c2ccccc2c1N=Nc1ccccc1,3%,28µM*,79%,-3,6%
Cc1ccc(CSc2nnc(Nc3ccc(C)cc3)s2)cc1,4%,1%,-1%,-2,5%
COC(=O)c1c(SC)nc2ccccc2c1OCc1ccccc1Cl,.,.,0%,.,.
COc1ccc(Nc2cc(C)c3cc(NC(=O)COc4cccc(C)c4)ccc3n2)cc1,.,.,-32%,.,.
CCc1ccc(NC(=O)c2sc3nc(C)cc(C)c3c2NC(=O)c2ccccc2OC)cc1,.,.,-5%,.,.
Oc1ccc(-c2csc(Nc3ncccn3)n2)cc1,-25%,-3%,?,4,-22%
Clc1ccccc1-c1cc2nc(NCCCn3ccnc3)ccn2n1,.,.,10µM*,0,.
Cc1c(C(=O)Nc2cccc(C(F)(F)F)c2)oc2ccc3c(c12)C(=O)CC(C)(C)O3,.,.,77%,.,.
COc1cccc(C(=O)Nc2nc3c(s2)CN(C)CC3)c1,-1%,3%,14µM*,-1,3%
SMILES,uPA surface inh,p53 reactivator,BRCA1 expr act,IL2 activator,TCR activator
COc1ccc2c(c1)c1c(c(=O)n(-c3ccc(OC)c(OC)c3)c(=O)n1Cc1ccc(F)cc1)n2C,.,.,7%,.,.
C/C(=C\C(=O)c1ccc(Br)cc1)Nc1ccc(Cl)cc1,3%,24%,2.8µM*,0,-1%[46.1 µM]
Cc1ccc(N2C(=O)c3ccccc3NC2c2ccccc2O)cc1 (centres undefined),?,?,1.6µM*,1,-1%
Cc1cc(-c2ccco2)c(C#N)c2nc3ccccc3n12,-8%,13%,2.8µM*,1,-5%
N#CC1=C2C=Cc3ccccc3N2CCCC1=O,1%,?,2.5µM*,0,0%
C/C(=N/NC(=O)c1cccc(N2CCCC2=O)c1)c1ccc(Br)cc1,-7%,1%,30%,-2,17%
O=C(CSc1nc2ccccc2s1)c1cc2ccccc2o1,.,.,17%,2,0%
Cc1ccc(S(=O)(=O)N2CCN(c3nc(-n4ccnc4)nc4ccccc34)CC2)cc1,.,.,30%,.,.
Cc1ccc(Nc2ncnc3ccccc23)cc1,1%,13%,5.6µM*,-1,11%
CC(C)(C)NC(=O)N1CCN(c2nc3ccc(Cl)cc3s2)CC1,-1%,4%,10µM*,-4,5%
Cc1ccc(S(=O)(=O)Cc2nc(-c3ccc(C(=O)NCc4ccccc4F)cc3)oc2C)cc1,.,.,5%,.,.
CCCCN1C(=O)C(=O)N(c2ccccc2)C1=S,4%,?,5µM*,0,3%[46.1 µM]
COc1ccc(CNc2nc(-c3ccccc3)nn2C(=O)c2ccc([N+](=O)[O-])cc2)cc1,-5%,?,11µM*,-1,8%[46.1 µM]
O=[N+]([O-])c1ccc(NNC(=S)Nc2ccc(F)cc2)cc1,-1%,28µM*,-61%,-2,3%[46.1 µM]
O=C(Cc1nc2ccccc2[nH]c1=O)c1ccccc1,-6%,26%,5.6µM*,?,-14%
CCSc1nnc(NC(=O)c2ccccc2C)s1,-2%,27%,10µM*,-1,-7%
CC1CCN(c2ccc(-c3cccs3)nn2)CC1,0.89µM*,-13%,?,-3,-4%
CCOC(=O)c1cccc(NC(=O)C2CCCN(S(=O)(=O)c3cc(Br)cc4c3N(C(=O)CC)CC4)C2)c1 (centres undefined),.,.,6%,.,.
Cc1ccc(Cn2ccnc2C(=O)Nc2ccccc2)cc1,0%,?,13µM*,-2,-2%
Clc1ccccc1/C=N/NC1=Nc2cccc3cccc1c23,0%,47%,-24%,244*,4%[46.1 µM]
CN(C)c1ccc(/C=C2\C=Cc3cc(N)ccc32)cc1,.,.,22%,.,.
CC(C)(C)S(=O)(=O)c1cnc(-c2ccccn2)nc1N,-2%,3%,49%,1,2%
Cc1cc(C)c2c(N)c(C(=O)c3ccccc3)sc2n1,1%,-1%,-1%,0,-4%
Cn1c(CCNC(=O)c2ccco2)nc2cc(NC(=O)c3ccco3)ccc21,-9%,14%,8.9µM*,1,2%
Cc1ccccc1/C=N/NC(=O)CSc1nc2ccccc2o1,1%,?,-15%,-1,5%[46.1 µM]
SMILES,uPA surface inh,p53 reactivator,BRCA1 expr act,IL2 activator,TCR activator
O=C(NC(=S)Nc1cccc([N+](=O)[O-])c1)c1ccccc1,2%,?,11µM*,2,2%
CCc1ccc2oc(-c3cccc(NC(=O)c4cccnc4)c3)nc2c1,5%,8%,?,1,0%
CC1CCCCC12NC(=O)N(CC(=O)NCc1cccs1)C2=O (centres undefined),.,.,-1%,0,.
Cc1nc2cc(NC(=O)NCc3ccco3)ccc2n1C,-7%,28%,11µM*,1,-2%
c1cncc(CSc2ccc(-c3cccs3)nn2)c1,-7%,13%,10µM*,2,9%
N#C/C(=C\c1ccccc1)C(=O)NCCN1CCOCC1,-2%,-1%,-11%,0,1%
